AI-2 QS modul: modulators of Vibrio harveyi AI-2 quorum sensing system; activity change, % at 7.5 µM; AID 2094; Vibrio harveyi JMH597 AI-2 luminescence/OD600 ratio, 9 h; stronger effect = lower value; strain lacks LuxN and CqsS sensors; 0 = neutral-control median; 0.4% of 300,000 active; in the data active means activity change below about -75%, passing the limit was not always enough; inconclusive means no clear call, values can overlap the other calls;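 further: luminescence divided by OD600 gain over 9 h not by final OD600 alone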
VLA-4 inh: inhibition in a human VLA-4 binding assay. P13612. VLA-4 expressing cells, ligand binding flow cytometry. inhibition, % (about 7 µM as worked out from the volumes in the protocol). 0.2% of 330,000 active. AID 2557; in the data active means inhibition above about 50%
CHT block: human CHT choline transport inhibition | Q9GZV3 | CHT-expressing cells, membrane potential dye, choline response; stronger effect = lower value | 0.86% of 310,000 active | B-score at 10 µM;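 active means B-score over 3 SD under the library average, and starting fluorescence ratio not unusually high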;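 further: choline stimulus applied at its EC90 after an EC20 pre-addition; B-score computed on integrated fluorescence ratio after choline addition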
Target sequence (Q9GZV3 whole entry, looked up): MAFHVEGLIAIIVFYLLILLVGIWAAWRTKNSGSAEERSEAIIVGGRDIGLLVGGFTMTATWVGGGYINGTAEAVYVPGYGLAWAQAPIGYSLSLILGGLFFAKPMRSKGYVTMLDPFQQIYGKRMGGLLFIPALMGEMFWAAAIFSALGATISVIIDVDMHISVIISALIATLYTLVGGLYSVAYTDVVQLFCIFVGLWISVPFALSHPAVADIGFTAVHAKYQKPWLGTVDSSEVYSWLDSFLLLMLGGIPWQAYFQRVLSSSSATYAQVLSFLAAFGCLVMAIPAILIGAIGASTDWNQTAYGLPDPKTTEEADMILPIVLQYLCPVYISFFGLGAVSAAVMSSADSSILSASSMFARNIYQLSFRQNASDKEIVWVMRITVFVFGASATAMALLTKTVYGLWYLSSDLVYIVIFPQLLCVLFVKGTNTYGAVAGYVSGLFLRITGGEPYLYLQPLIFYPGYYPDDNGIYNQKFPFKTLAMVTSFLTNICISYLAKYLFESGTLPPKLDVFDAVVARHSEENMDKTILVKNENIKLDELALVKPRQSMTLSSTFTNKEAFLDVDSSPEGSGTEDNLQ
HIF activator: HIF pathway transcriptional activation; activation, % at 7.5 µM (by protocol); AID 1910; 0.32% of 300,000 active; U2OS HRE-luciferase reporter, luminescence; normalized: DMSO 0%, desferrioxamine 100%;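 active means mean activation of at least 10% of the iron chelator positive control signal, with at least half of replicates also reaching 10%; inconclusive means mean and replicate majority disagree about reaching 10%; inactive means mean and most replicates under 10%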
CHT allo act: allosterically activates the human high affinity choline transporter. CHT-expressing cells, membrane potential dye, choline EC20; stronger effect = higher value; LV-AA mutant CHT in HEK293 cells. B-score at 10 µM. 0.49% of 310,000 active. AID 488977;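 active means initial fluorescence not abnormally high and integrated response B-score, plate-corrected, over 3 SD above library mean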
Platelet DG rel: platelet dense granule release activity; 0.22% of 300,000 active; inhibition, %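 (compounds screened at 7.5 µM in platelet-rich plasma)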; AID 1663; human platelet-rich plasma, SFLLRN dense granule ATP release, luminescence;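 active means mean replicate score, as percent of positive control, at or above 50; inconclusive means mean below 50 but at least one replicate at or above 50; inactive means mean and every replicate below 50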
CHT act confirm: confirmation of human choline transporter (CHT) activators; shares compounds with CHT allo act; CHT-expressing cells, membrane potential dye fluorescence (FDSS); % of choline EC20–EC90 response window; HEK293 expressing CHT LV-AA mutant; choline added at its EC20; activation, % at 10 µM; 91% of 2,500 active;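 active means primary screen active, with duplicate mean activation above negative control mean plus 3 SD, cut at about 11% in these data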
HEK293 MP dye: CHT activator counter-screen hit in parental HEK293 cells; 62% of 2,500 active; AID 623908; shares compounds with CHT allo act; membrane potential dye fluorescence (FDSS); measured after EC20 choline addition; ratio readout change at 10 µM, hits read low;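 active means duplicate-averaged ratio beyond 3 SD from buffer wells, up or down, though filed actives are nearly all decreases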
Active calls of the source: *; i = inactive; u = inconclusive; x = no result shown. Rows were chosen to be rich in hits. Some 2.2% of all compounds tested hit in one or more screens of this group.

SMILES	AI-2 QS modul	VLA-4 inh	CHT block	HIF activator	CHT allo act	Platelet DG rel	CHT act confirm	HEK293 MP dye
Cc1ccccc1COC(=O)CCC1=NS(=O)(=O)c2ccccc2N1	15.0	3.8	i	-0.9	i	-9.0	x	x
Cc1cc(NCCN(C)C)n2nc(-c3cccs3)cc2n1	-2.9	8.6	i	0.0	10.2*	-11.3	47.3*	-89.1*
COc1ccccc1NC(=O)c1cc(C(=O)Nc2ccccc2OC)n(C)n1	-4.2	-3.6	i	-0.2	i	-10.1	x	x
COC(=O)CCCC1=CC2=C(c3ccccc3)C(=O)C(C)(OC(=O)C3CCCC3)C(=O)C2=CN1CCCCO (stereo not drawn)	13.9	-9.0	i	0.1	i	0.8	x	x
Cc1ccc(-c2nn(C)c(=O)c3ccccc23)cc1CN1CCCCC1	-1.2	1.0	i	0.0	8.66*	11.5	26.8*	-52.2*
Cc1ccccc1-n1cnc2cc(NCc3cccs3)ccc21	-21.3	-5.1	i	2.3	i	-7.4	x	x
COc1ccc(C(=O)Nc2ccncc2)c(OC)c1	8.6	0.9	i	0.7	6.59*	9.1	21.5*	-55.9*
COc1cccc(Oc2cn[nH]c2-c2ccc(OC)cc2O)c1	30.8	-11.0	i	-0.9	i	x	x	x
CN(C)c1ccc2c3c(ccc(N(C)C)c13)COC2	16.9	2.2	i	-0.2	14.6*	4.0	24.4*	-31*
N#CC1=C(N)Oc2cc(N)ccc2C1c1cccc(Br)c1 (stereo not drawn)	-3.2	-0.4	i	-0.1	i	4.0	33.6*	i
NC(=O)/C(=C/c1ccco1)NC(=O)/C=C/c1ccccc1	11.8	-23.6	i	-0.2	i	2.7	x	x
O=C1C(NS(=O)(=O)c2cccs2)=C(N2CCOCC2)C(=O)c2ccccc21	4.8	-0.1	i	-0.4	7.17*	-0.1	40.8*	-40.5*
CC(C)(C)OC(=O)COc1cc(OCC(=O)OC(C)(C)C)c2c(=O)cc(-c3ccccc3)oc2c1	7.6	-13.2	i	x	8.3*	x	50.3*	i
CCCCN(CC)CCNC(=S)Nc1ccc2nc(N3CCN(C)CC3)cc(C)c2c1	-5.6	-14.3	i	-13.4	i	-9.4	34.8*	i
O=C(CSc1nnc(NC(=O)c2ccccc2F)s1)NC1CC1	20.8	23.0	i	0.5	i	2.5	x	x
O=[N+]([O-])c1ccc(OC/C=C2\Oc3ccc([N+](=O)[O-])cc3C2N2CCOCC2)cc1 (stereo not drawn)	17.2	-6.5	i	-0.4	7.46*	-0.8	30.1*	i
CCN(Cc1ccc(N(C)C)cc1)C(C)C(=O)Nc1ccc(S(=O)(=O)N2CCCC2)cc1 (stereo not drawn)	x	9.4	x	x	x	x	x	x
CC(=O)c1ccc(S(=O)(=O)N2CCN(C(C)C(=O)N(C)Cc3ccccc3)CC2)cc1 (stereo not drawn)	x	-1.9	x	x	x	x	x	x
COCCSc1nc(N)c2c3c(sc2n1)CN(C)CC3	8.2	-7.7	i	0.6	6.39*	7.9	41.3*	-50.9*
C[n+]1c2n(c3ccccc31)N=C(c1cc(C(C)(C)C)c(O)c(C(C)(C)C)c1)CS2	12.6	5.4	i	0.2	39.5*	-13.1	66.2*	-36*
Cc1ccc2c(c1)nc(NCCCO)n2C	13.7	3.8	i	0.3	i	1.4	19.4*	-40.6*
CCOC(=O)c1cnc2c(cnn2C)c1NCCCn1ccnc1	5.5	15.8	i	0.2	7.19*	5.1	44.0*	-80.7*
COC(=O)C1=C(C)N(Cc2ccccc2)C(=NCc2ccc(OC)cc2)N[C@H]1c1cccc(F)c1	16.5	6.1	i	0.3	i	1.9	19.6*	i
Cc1sc2ncn3cnnc3c2c1C	28.3	13.3	i	-0.1	i	-1.7	44.8*	-40.6*
COc1ccc(CNc2nc3ccccc3n2CCN2CCCCC2)cc1	13.8	-13.5	i	-0.1	i	13.8	25.5*	-20.6*
SMILES	AI-2 QS modul	VLA-4 inh	CHT block	HIF activator	CHT allo act	Platelet DG rel	CHT act confirm	HEK293 MP dye
C/C(N)=C(/C#N)C(=O)COC(=O)c1ccc(C#N)cc1	1.8	12.1	i	-0.9	i	-1.2	x	x
CC(C)(C)n1nnnc1C(c1ccc(C(F)(F)F)cc1)N(Cc1ccc(F)cc1)Cc1ccco1 (stereo not drawn)	10.3	-5.4	i	-0.5	11.5*	-3.7	30.9*	i
CCN(CC)CC(=O)Nc1ccc(-c2nc3cc(NC(=O)CN(CC)CC)ccc3o2)cc1	26.7	-11.6	i	3.0	i	-1.0	x	x
Cc1cccc(C)c1OCCCCc1c(C)n[nH]c1C	33.2	6.3	i	-0.4	i	7.1	x	x
COCC(=O)N(C)c1nnc(-c2cnc(C)cn2)s1	24.5	8.1	i	-45.5	6.41*	-3.9	59.1*	-54.5*
CC(C)(C)OC(=O)C[C@H]1C/C=C\C[C@@H](CC(=O)N(CCO)Cc2ccccc2)C(=O)N[C@H](Cc2ccccc2)COC1=O	x	7.9	x	x	x	x	x	x
Cc1ccc(S(=O)(=O)NCC(c2cccnc2)N2CCc3ccccc32)cc1 (stereo not drawn)	20.9	5.6	i	-0.2	i	1.9	x	x
CC1CCCN(C(=O)C2CC(=O)N(c3ccc(Cl)cc3)C2)C1 (stereo not drawn)	16.1	-0.4	i	-2.2	i	2.2	x	x
CCCCN(CC)CCNC(=O)CCC(=O)Nc1ccc2nc(N3CCN(C)CC3)cc(C)c2c1	22.4	-1.3	i	0.2	i	-2.7	41.6*	i
CCN1CCN(c2ncnc3c2cnn3-c2ccccc2)CC1	5.3	-14.0	i	2.9	i	13.1	x	x
CCOC(=O)[C@H]1[C@H]2COc3ccc(OC)cc3[C@@H]2N2C(=O)CN(Cc3ccc(OC)cc3)C(=O)[C@@]12C	x	5.8	x	x	x	x	x	x
CCCCn1cnc2sc3c(c2c1=N)CCCC3	10.1	-6.8	i	0.0	i	1.9	53.1*	-41.3*
CCCCN(CCCC)CC(O)COc1ccccc1C(=O)Nc1ccccc1 (stereo not drawn)	7.3	10.0	i	-0.3	7.1*	1.5	-0.1	i
Cn1c2ccccc2c2nnc(N/N=C/c3ccc(O)cc3)nc21	-2.2	7.4	i	-0.4	i	9.9	x	x
O=c1c2cnn(-c3ccccc3)c2nc(-c2cccs2)n1-c1ccc(Br)cc1	24.6	-4.3	i	0.8	i	5.0	13.6*	i
O=C(O)CCc1nn2cnc3sc4c(c3c2nc1=O)CCCC4	-7.5	-4.0	i	0.3	i	-6.8	54.3*	-42.6*
COc1ccc(CC(=O)Nc2cccc(-c3nnc(-c4ccc(C)cc4)o3)c2)cc1OC	14.4	-1.9	i	0.3	i	-8.7	x	x

Screening results deposited in PubChem by several laboratories.
